This is an account of results in PubChem BioAssay (NCI).

Molecules are shown by their SMILES. Compounds without any hit were thinned out: in the full panel of roughly 83,000, 20% have a hit.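 Single-dose data. Exposure time 48 hours. Values below 10 considered active.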 A number with no mark means an inactive call. The source made the active and inactive calls.

The test system of one test is A498 renal. As to the kind of experiment: NCI-60 one-dose screen, 48 h (100 = growth as untreated, 0 = no growth, -100 = all killed). Conditions: 10 µM unless noted.
With `O=S1(=O)C=C(c2ccccc2)C(c2ccccc2)=C1`, the growth is 79.5%. With `O=C(O)COc1ccc(Cl)c(Cl)c1`, the growth was 110%. In the case of `O=C1/C(=C/c2ccccn2)NC(=S)N1c1ccccc1Cl`, the growth is 89.5%.

For the compound `CCS/C(Nc1ccccc1)=C(\C#N)C(=O)Nc1ccc(OC)cc1`, the growth is 22.7%. Consider `COc1ccc(C(=O)N2c3ccccc3Sc3ccccc32)c(C(F)(F)F)c1`, for which the growth is 8.71% (active). For `Cc1ccc(-c2csc(NC(=O)c3ccccc3CN3C(=O)c4ccccc4C3=O)n2)cc1`, the growth is 99.8%. On the same count and under the same terms, for `CNC(=O)c1cc(Oc2cccc3nc(NC(=O)Nc4cc(C(F)(F)F)ccc4Cl)ccc23)ccn1` the value was 109%.

Another test deals with CCRF-CEM leukemia. The test is described as above. As to conditions: 10 µM unless noted.
Turning to `CC(=O)OC[C@]12CC[C@@H]([C@@H](C)c3nnc(-c4ccncc4)o3)[C@@H]1[C@H]1CC[C@@H]3[C@@]4(C)CC[C@H](OC(C)=O)C(C)(C)[C@@H]4CC[C@@]3(C)[C@]1(C)CC2`, the growth was 68.4%. In the case of `CN(Cc1ccccc1)c1nc(Cl)c(C2CC(c3ccccc3)=NN2c2ccccc2)s1` (stereo not given), the growth is 94.3%. As to `CSc1nc(C)c([N+](=O)[O-])c(N)n1`, the growth was 62.5%.

In the case of `CN1CCN(Cc2ccc(NC(=O)c3cncc(C#Cc4cnc(N)c5ccc(F)cc45)c3)cc2C(F)(F)F)CC1`, the growth is -8.78% (active). On to `CN1CCN(C(=O)[C@@]2(C)CC[C@]3(C)CC[C@]4(C)C(=CC[C@@H]5[C@@]6(C)CCC(=O)NC(C)(C)[C@@H]6CC[C@]54C)[C@@H]3C2)CC1`, for which the growth is 29%.

For the compound `COc1ccc(/C=C2\CN(C(=O)C(Cl)Cl)C/C(=C\c3ccc(OC)cc3)C2=O)cc1`, the growth was 9.77% (active). As for `O=C(NNc1cnccn1)c1nc2cc(F)ccc2n2cccc12`, the growth is 4.42% (active).

With `COc1cc(/C=C2\CN(S(=O)(=O)c3ccccc3)C/C(=C\c3cc(CN4CCCCC4)c(O)c(OC)c3)C2=O)cc(CN2CCCCC2)c1O`, the growth is -2.62% (active). With `COc1ccc(/C=C/C(c2cc(OC)c(OC)c(OC)c2)n2ccnc2)cc1O` (stereo not given), the growth was 37.1%. Regarding `C/C=C(/C)n1cnc2c(Nc3ccccn3)nc(Cl)nc21`, the growth is 104%. The same measure, in the same setting: for `Oc1ccc(/C=C/c2ccc(O)cc2)cc1` the value was 4.33% (active). As for `C#CCOc1cccc(-c2ncnc3cc(NC(=O)C=C)ccc23)c1`, the growth is 8.7% (active). Turning to `CCOC(=O)c1nn(CC(O)c2ccccc2)c(NC(=O)Nc2cccc(F)c2)c1C` (stereo not given), the growth is 96.7%. `O=C(N/N=C\c1ccccc1S(=O)(=O)O)N/N=C/c1ccccc1S(=O)(=O)O`: the growth is 102%. Regarding `CC[C@]12C=CCN3CC[C@@]4(c5ccc(OC)cc5N(C)[C@H]4[C@@](O)(C(=O)OC)[C@@H]1OC(=O)CCC[P+](c1ccccc1)(c1ccccc1)c1ccccc1)[C@@H]32`, the growth was 11.1%.

Take `CCCn1nc(C(=O)N(C)Cc2ccccc2)c2c1CCC(N1CCc3ccccc31)C2` (stereo not given): the growth is 96.6%. Consider `C=C1C(=O)O[C@H]2[C@H]1CC/C(COC(=O)/C=C\C(=O)NCc1ccc(Cn3c(=O)sn(CCCl)c3=O)cc1)=C\CC[C@@]1(C)O[C@@H]21`, for which the growth is 7.92% (active). Turning to `COC(=O)c1ccc(NC(=O)Nc2ccc(C(=O)OC)cc2)cc1`, the growth is 90.8%.

For the compound `O=C(O)c1cn(C2CC2)c2cc(N3CCN(C(=O)Nc4nc(-c5ccc(Br)cc5)cs4)CC3)c(F)cc2c1=O`, the growth is 6.67% (active). Turning to `NC(=O)c1c(NC(=O)c2cccc(C(F)(F)F)c2)sc2c1CCC(=O)C2`, the growth is 0.959% (active). Turning to `CC1=C(C(=O)Nc2ccccc2)C(c2ccc3c(c2)OCO3)NC(=S)N1` (stereo not given), the growth was 115%. For `NS(=O)(=O)c1ccc(-c2cc(-c3nnc(SCC(=O)Nc4ccc(C(=O)/C=C/c5ccc(Cl)cc5)cc4)n3-c3ccccc3)c3ccccc3n2)cc1`, the growth is 90.3%.

As for `COC(=O)c1cc(Br)ccc1O`, the growth was 98.6%. Consider `C=C1C(=O)O[C@H]2[C@H]1CC/C(COC(=O)/C=C/C(=O)OC/C1=C/CC[C@@]3(C)O[C@H]3[C@H]3OC(=O)C(=C)[C@@H]3CC1)=C\CC[C@@]1(C)O[C@@H]21`, for which the growth is -12.9% (active).

For `CNC1=CC(=O)c2c(C(=O)OC)c(C)[n+]([O-])c(C)c2C1=O`, the growth is 81.6%. The same measure, in the same setting: for `O=C(Nc1ncccc1OCc1ccccc1)NC1CCCCCC1` the value was 77.5%; for `O=C1/C(=C\c2cccc3nccnc23)SC(=S)N1CCc1ccc(O)cc1`, 67.2%. As to `O=C1/C=C/[C@@H](O)[C@@H]2C[C@@H](O)C[C@H]2/C=C/CCC[C@@H](O)CCO1`, the growth is 116%.
